# Compounds without any hit were thinned out: in the full panel of roughly 83,000, 20% have a hit.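 The endpoint reported here, percent growth, reads 100 for growth as untreated, 0 for no net growth and -100 for all cells dead.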 Activity calls are given as the source filed them. Rule for the calls: active = growth percent below 10; inactive = the rest.
# Tested on: CCRF-CEM leukemia
# Assay: NCI-60 one-dose screen, 48 h (100 = growth as untreated, 0 = no growth, -100 = all killed)
# Conditions: 10 µM
row,Compound,growth
1,CSc1cc(SC)ncn1,94% (inactive)
2,CCOC(=O)CNC(=O)CCCCSc1ncnc2nc[nH]c12,113% (inactive)
3,COc1ccc(OC)c(/C=C/c2nc(SCc3ccccc3)n(-c3ccc(Cl)cc3)n2)c1,24.2% (inactive)
4,c1ccc(C(NC2CC3CCC2C3)c2ccccc2)cc1 (stereo not drawn),87.6% (inactive)
5,O=[N+]([O-])c1cccc(N=Cc2ccc3c(c2)OCO3)c1,97% (inactive)
6,Nc1cc2c(cc1Cl)-c1ccc([N+](=O)[O-])cc1/C2=N\O,28.7% (inactive)
7,COc1ccc(OC)c2c1C(=O)CC2C (stereo not drawn),101% (inactive)
8,N#CSCC1CC(O)(c2ccccc2)CC(c2ccc(Cl)cc2)O1 (stereo not drawn),15% (inactive)
9,CCOC(=O)C1CCc2c(ccc3ccccc23)N1CCC#N (stereo not drawn),89.2% (inactive)
10,Fc1ccc(-c2nnc(-c3c(-c4ccc(F)cc4)nc4ccccn34)o2)cc1,95.4% (inactive)
11,O=C1/C(=C/c2ccc(Cl)cc2)SC(=Nc2ccc(Cl)cc2)N1Cc1nc2ccccc2[nH]1,62.6% (inactive)
12,COc1ccc(C2CC(c3ccc(N(C)C)cc3)=NN2c2ccc(S(N)(=O)=O)cc2)cc1 (stereo not drawn),49.4% (inactive)
13,Nc1ccc2c(c1)Cc1cc(N)c(Br)cc1-2,82.1% (inactive)
14,Cc1ccc(Nc2nnc(-c3cc(-c4ccncc4)n(-c4ccccc4)n3)s2)cc1,35.7% (inactive)
15,O=C(N/N=C\c1cc(Cl)ccc1[N+](=O)[O-])c1ccco1,102% (inactive)
16,COc1ccc2c(c1)sc1nc(-c3ccccc3)c(-c3ccsc3)n12,23.2% (inactive)
17,O=C(N/N=C/c1ccccc1O)C(O)(c1ccccc1)c1ccccc1,24.7% (inactive)
18,O=C(Nc1cccc(Br)c1)c1cc(=O)[nH]c2ccccc12,84.9% (inactive)
19,CC(C)=NNc1ncnc2c1ncn2C1OC(CO)C(O)C1O (stereo not drawn),35.9% (inactive)
20,CCCCCCCCCCCCCC[n+]1ccc(C(N)=O)cc1,2.78% (active)
21,COc1ccc(Cl)cc1C(=O)Nc1nc2ccc(Cl)cc2s1,86.4% (inactive)
22,O=C(CSSCC(=O)c1ccc(Cl)cc1)c1ccc(Cl)cc1,15.3% (inactive)
23,O=[P@@]1(c2ccccc2)O[C@H](COCc2ccccc2)[C@@H](OCc2ccccc2)[C@H](OCc2ccccc2)[C@H]1O,92.3% (inactive)
24,CCCCOC(=O)Oc1ccc(C(=O)Oc2ccc(OCC)cc2)cc1,8.77% (active)
25,O=C1c2ccc3c4c(ccc(c24)C(=O)N1CCNCc1ccccc1)C(=O)N(CCNCc1ccccc1)C3=O,-6.55% (active)
26,Cc1ccc(-c2nc(/C=C3/C(=O)N(C)c4ccc(F)cc43)c3ccccn23)cc1,111% (inactive)
27,COc1ccc(OC)c(/C=C/c2nc(SC)n(-c3ccc(Cl)cc3)n2)c1,71.4% (inactive)
28,COc1cccc(-c2cc(-c3cccc(NS(C)(=O)=O)c3)nc(N)c2C#N)c1O,12.3% (inactive)
29,CC1CN(Cc2ccccc2)C(=O)NC1=O (stereo not drawn),103% (inactive)
30,Cc1cn(C2CCCCO2)c(=O)nc1NO (stereo not drawn),102% (inactive)

# Tested on: MOLT-4 leukemia
# Assay: as above
# Conditions: 10 µM
row,Compound,growth
1,CSc1cc(SC)ncn1,105% (inactive)
2,CCOC(=O)CNC(=O)CCCCSc1ncnc2nc[nH]c12,101% (inactive)
3,COc1ccc(OC)c(/C=C/c2nc(SCc3ccccc3)n(-c3ccc(Cl)cc3)n2)c1,30.4% (inactive)
4,c1ccc(C(NC2CC3CCC2C3)c2ccccc2)cc1 (stereo not drawn),94% (inactive)
5,CN1CCC2(CC1)NC(=O)c1c(c3ccc(Cl)c(Cl)c3n1C)C2C#N (stereo not drawn),64.1% (inactive)
6,O=[N+]([O-])c1cccc(N=Cc2ccc3c(c2)OCO3)c1,89.7% (inactive)
7,Nc1cc2c(cc1Cl)-c1ccc([N+](=O)[O-])cc1/C2=N\O,37.9% (inactive)
8,COc1ccc(OC)c2c1C(=O)CC2C (stereo not drawn),112% (inactive)
9,N#CSCC1CC(O)(c2ccccc2)CC(c2ccc(Cl)cc2)O1 (stereo not drawn),-11.5% (active)
10,CCOC(=O)C1CCc2c(ccc3ccccc23)N1CCC#N (stereo not drawn),77.9% (inactive)
11,Fc1ccc(-c2nnc(-c3c(-c4ccc(F)cc4)nc4ccccn34)o2)cc1,100% (inactive)
12,O=C1/C(=C/c2ccc(Cl)cc2)SC(=Nc2ccc(Cl)cc2)N1Cc1nc2ccccc2[nH]1,57.3% (inactive)
13,CO/N=C(/C(=O)NC1C(=O)N2C(C(=O)O)=C(COC(N)=O)CSC12)c1ccco1 (stereo not drawn),111% (inactive)
14,CN(C)CCNC(=O)c1cccn2c(=O)c3cc4ccccc4cc3nc12,-27.2% (active)
15,Oc1[nH]c2ccc(Cl)cc2c1/C=c1/ccc2c(c1)N=C(c1cccs1)N=2,42.3% (inactive)
16,Nc1ccc2c(c1)Cc1cc(N)c(Br)cc1-2,94.1% (inactive)
17,Cc1ccc(Nc2nnc(-c3cc(-c4ccncc4)n(-c4ccccc4)n3)s2)cc1,59.5% (inactive)
18,O=C(N/N=C\c1cc(Cl)ccc1[N+](=O)[O-])c1ccco1,93.6% (inactive)
19,COc1ccc2c(c1)sc1nc(-c3ccccc3)c(-c3ccsc3)n12,36.4% (inactive)

row,Compound,growth
1,O=C(N/N=C/c1ccccc1O)C(O)(c1ccccc1)c1ccccc1,31.2% (inactive)
2,CCCCCCCCCCCCC1C/C=C\CCCC(=O)O1 (stereo not drawn),37.4% (inactive)
3,O=C(Nc1cccc(Br)c1)c1cc(=O)[nH]c2ccccc12,96.1% (inactive)
4,CC(C)=CCc1ccc(O)c(=O)cc1C(C)C,8.5% (active)
5,Cc1occc1-c1nnc(SCC(=O)c2ccc(NC(=O)CC(C)C)cc2)o1,100% (inactive)
6,CC(C)=NNc1ncnc2c1ncn2C1OC(CO)C(O)C1O (stereo not drawn),56.4% (inactive)
7,CCCCCCCCCCCCCC[n+]1ccc(C(N)=O)cc1,-34.8% (active)
8,COc1ccc(Cl)cc1C(=O)Nc1nc2ccc(Cl)cc2s1,95.6% (inactive)
9,O=C(CSSCC(=O)c1ccc(Cl)cc1)c1ccc(Cl)cc1,13.9% (inactive)
10,O=[P@@]1(c2ccccc2)O[C@H](COCc2ccccc2)[C@@H](OCc2ccccc2)[C@H](OCc2ccccc2)[C@H]1O,94.3% (inactive)
11,Nc1ncn([C@@H]2O[C@H](CO)[C@@H](O)[C@H]2O)c(=O)n1,33.6% (inactive)
12,CCCCOC(=O)Oc1ccc(C(=O)Oc2ccc(OCC)cc2)cc1,111% (inactive)
13,O=C1c2ccc3c4c(ccc(c24)C(=O)N1CCNCc1ccccc1)C(=O)N(CCNCc1ccccc1)C3=O,-9.12% (active)
14,CCn1cc(C(=O)O)c(=O)c2cnc(N3CCCC3)nc21,108% (inactive)
15,Cc1ccc(-c2nc(/C=C3/C(=O)N(C)c4ccc(F)cc43)c3ccccn23)cc1,100% (inactive)
16,COc1ccc(OC)c(/C=C/c2nc(SC)n(-c3ccc(Cl)cc3)n2)c1,73% (inactive)
17,COc1cccc(-c2cc(-c3cccc(NS(C)(=O)=O)c3)nc(N)c2C#N)c1O,35% (inactive)
18,CC1CN(Cc2ccccc2)C(=O)NC1=O (stereo not drawn),94.2% (inactive)
19,Cc1cn(C2CCCCO2)c(=O)nc1NO (stereo not drawn),99.1% (inactive)

# Reference: PubChem BioAssay (NCI)
